Screening results from PubChem BioAssay.
CRE-bla Fsk: CRE-bla signaling modulation under forskolin stimulation; CHO CRE-bla reporter (cAMP response element driving beta-lactamase), forskolin EC10, beta-lactamase ratio; Potency, µM (doses to about 38.2 µM), hits mostly activators; 71,000 compounds, 2.5% hits; AID 662; active = well fitted activation curve with a large enough effect in the signal ratio, with a control signal flat, not every such curve was filed as active; inconclusive = small, poorly fitted or top-dose-only effect, or effect the other way, or a change in a side signal; the % refers to the signal ratio
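CRE-bla CHO cells stimulated with EC10 NKH 477 (water-soluble forskolin) and compound titrations, 3 h at 37C; beta-lactamase read with CCF4 after 2 h at room temperature. Activity from 460/530 nm emission ratio, AC50 values for positive or negative modulation.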
ALOX15 inhib: blocks human 15-lipoxygenase activity. purified 15hLO-1, xylenol orange hydroperoxide absorbance. 74,000 compounds, 1.4% hits. Potency, µM (series often up to 57.1 µM), usual class: inhibitors; also: nearly all actives have a fitted effect of over 55% in size
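Compounds were preincubated 15 min at room temperature with 40 nM purified human enzyme (25 mM Hepes pH 7.5, 0.01% Triton X-100); 50 uM arachidonic acid reacted 6 min. Fe-xylenol orange detection, 30 min, absorbance ratio 573/405 nm.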
ERK AVP block: vasopressin-driven ERK pathway inhibition; HEK293-V1b, vasopressin-stimulated pERK AlphaScreen; Potency, µM (titrated, usually from 57.5 µM), hits mostly inhibitors; 72,000 compounds, 0.99% hits; AID 995; also: nearly all actives have a fitted effect of over 55% in size
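Overnight-seeded V1b-HEK293 cells in 1% FBS got compound, then vasopressin (25 nM final, 5 min, 37C), then lysis buffer. AlphaScreen detection of phospho-ERK; activity normalized to basal and full-stimulation controls.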
15-hLO-2 inh: 15-hLO-2 (ALOX15B) enzyme inhibition; 110,000 compounds, 0.56% hits; AID 881; purified 15hLO-2, xylenol orange hydroperoxide absorbance; Potency, µM (titrated, usually from 57.1 µM), actives largely listed as inhibitors; also: nearly all actives have a fitted effect of over 60% in size
Target sequence (O15296 whole entry, looked up): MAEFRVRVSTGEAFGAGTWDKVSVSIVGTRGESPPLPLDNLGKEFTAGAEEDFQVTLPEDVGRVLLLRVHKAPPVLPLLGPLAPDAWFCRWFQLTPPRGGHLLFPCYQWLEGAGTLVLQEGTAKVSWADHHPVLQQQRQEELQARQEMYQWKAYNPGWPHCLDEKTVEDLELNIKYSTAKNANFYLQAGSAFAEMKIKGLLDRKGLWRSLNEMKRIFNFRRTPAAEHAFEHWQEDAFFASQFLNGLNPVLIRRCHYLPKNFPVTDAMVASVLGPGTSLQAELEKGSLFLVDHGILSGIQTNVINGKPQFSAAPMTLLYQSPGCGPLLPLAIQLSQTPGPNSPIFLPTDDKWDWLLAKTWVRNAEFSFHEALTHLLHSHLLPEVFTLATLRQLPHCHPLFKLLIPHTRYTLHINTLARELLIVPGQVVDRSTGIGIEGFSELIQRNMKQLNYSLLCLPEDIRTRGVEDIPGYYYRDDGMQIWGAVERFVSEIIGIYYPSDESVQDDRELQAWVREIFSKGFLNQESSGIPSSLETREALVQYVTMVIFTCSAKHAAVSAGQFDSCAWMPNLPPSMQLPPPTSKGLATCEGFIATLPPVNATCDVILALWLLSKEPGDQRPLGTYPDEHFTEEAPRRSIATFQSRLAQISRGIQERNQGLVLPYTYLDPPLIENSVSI
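Screening format was qHTS against 50 nM purified 15hLO-2 in Hepes pH 7.5 with detergent. Activity follows hydroperoxide formation from 45 uM arachidonic acid, measured as 573:405 nm absorbance ratio of the ferric-xylenol orange complex.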
Numbers stand for hits; n = inactive; u = inconclusive; x = not tested or not shown; ! = not confirmed by another sample; [ ] = another dose, or the depositor's remark. In the library only some 3.2% were active in any assay of this set; here they are far more common. Unless noted, calls follow the shape of the dose curve; as a rule, active = well fitted inhibition curve with a large enough effect; inconclusive = small, poorly fitted or top-dose-only effect; inactive = no such curve, though single readings can be large or run the other way.

SMILES	CRE-bla Fsk	ALOX15 inhib	ERK AVP block	15-hLO-2 inh
CCS(=O)(=O)NCc1ccc2[nH]c3c(c2c1)CCCC3	n	0.398µM	n	n
Oc1cc(O)cc(/C=C/c2ccc(O)c(O)c2)c1	x	x	x	4.5µM
COc1cccc(-c2nccc(NCc3cccc(C)c3)n2)c1	n	n	n	n
CCCS(=O)(=O)O	u	n[11.4 µM]	n[11.5 µM]	n[11.4 µM]
COC(=O)NC(c1ccco1)[C@]1(C(C)=O)CCCC1=O (some centres not stated)	x	n[11.4 µM]	n[11.5 µM]	x
COC(=O)c1ccc(CSc2nc3ccc(C)cc3[nH]2)o1	x	x	x	n
CCC(C)NC(=O)c1cn(C)c(=O)c2cc(OC)c(OC)cc12 (configuration not stated)	3.16µM	n	n	n
N#CCCn1c(=O)c(-c2ccc(F)cc2)nc2cnc(N3CCOCC3)nc21	0.4µM	n	n	n
Oc1ccccc1-c1cc(-c2ccccc2Cl)[nH]n1	n	12.6µM	n	n
COc1cc(/C=C(\C#N)C(=O)c2ccc(O)c(O)c2)cc(I)c1O	n	1µM	u	n
CC(C)=CCC/C(C)=C/CO	n[7.6 µM]	7.94µM!	n[11.5 µM]	n[11.4 µM]
COc1cccc(Nc2ncc3nc(C)c(=O)n(CCc4ccccc4)c3n2)c1	5.01µM	n	n	n
COc1ccc(C(=O)N2CCC3(CCCN(C(=O)Nc4cccc(F)c4)C3)CC2)cc1	n	n	n	n
Cc1cccc(C(=O)O)c1C[C@H]1NCC[C@H]2c3ccccc3N[C@@H]12	n[7.6 µM]	n[11.4 µM]	n[11.5 µM]	n[11.4 µM]
CO[C@H]1C[C@@H]2CC[C@@H](C)[C@@](O)(O2)C(=O)C(=O)N2CCCC[C@H]2C(=O)OC([C@H](C)C[C@@H]2CC[C@@H](O)[C@H](OC)C2)CC(=O)[C@H](C)/C=C(\C)[C@@H](O)[C@@H](OC)C(=O)[C@H](C)C[C@H](C)/C=C/C=C/C=C/1C (some centres not stated)	x	x	x	n[0.0915 µM]
N#Cc1cccc(-c2nc(NCc3ccccc3)c3ccccc3n2)c1	u	u	20µM	n
COc1ccc(C(=O)COC(=O)CCN=C2NS(=O)(=O)c3ccccc32)cc1OC	10µM	n	u	n
O=C(O)CCC(=O)c1ccc[nH]1	n[7.6 µM]	n[11.4 µM]	n[11.5 µM]	n[11.4 µM]
CC(C)n1c(Nc2ccccc2)nc2ccccc21	n	n	n	n
N#Cc1cccc(-c2cncnc2-n2ccnc2)c1	n	u	n	n
CC(C)CO/N=C1/C[C@@H](O)[C@@H](O)[C@@H]2[C@H]3C(=O)N(c4ccc(F)cc4F)C(=O)[C@@H]3CC[C@H]12	x	n[11.4 µM]	n[11.5 µM]	x
CN(C)c1nc2sc3c(c2c(=O)n1C)CC(C)(C)OC3	x	x	x	n
Cc1noc(C)c1-c1nc(N2CCN(C)CC2)c2ccccc2n1	u	n	u	n
O=C(Nc1ccccc1)c1nnsc1S(=O)c1ccc(Cl)cc1 (configuration not stated)	x	x	x	1.26µM
CC(C)C(=O)OCCN=C1NS(=O)(=O)c2ccccc21	x	x	x	n
SMILES	CRE-bla Fsk	ALOX15 inhib	ERK AVP block	15-hLO-2 inh
Nc1ccc(S(=O)(=O)NCCS(=O)(=O)O)cc1	n[7.6 µM]	n[11.4 µM]	n[11.5 µM]	n[11.4 µM]
CC(=O)[C@]1(O)Cc2c(O)c3c(c(O)c2[C@@H](O[C@H]2C[C@H](N)[C@H](O)[C@H](C)O2)C1)C(=O)c1c(O)cccc1C3=O	x	x	x	n[0.0915 µM]
Cc1nc(C)c(-c2csc(Nc3cccnc3)n2)s1	10µM	n	n	n
O=C(O)[C@H]1C(=CCO)O[C@H]2CC(=O)N12	x	n	n	u
O=C(Nc1cccc2ccccc12)N1CC=C(c2ccccc2)CC1	x	x	x	n
CN(C)CCNS(=O)(=O)N(C)C	n[7.6 µM]	n[11.4 µM]	n[11.5 µM]	n[11.4 µM]
Cc1nc(NCc2ccccc2)c2nc(-c3ccccc3)n(CCN(C)C)c2n1	n	u	n	n
COc1cc2c(C(=O)NCc3ccccn3)cn(C)c(=O)c2cc1OC	5.01µM	n	n	n
CSCCOC(=O)C1=C(C)Nc2ccc(C)cc2S1	x	x	x	5µM
CCNc1ncc2nc(C)c(=O)n(CCOC)c2n1	10µM	n	n	n
CCOC(=O)c1c(C)nc2c3ccccc3ccn12	7.94µM	15.8µM	u	n
CN(C)CCNC(=O)c1ccc(Cc2nc3ccccc3[nH]2)cc1	x	n	x	x
Cc1cc2cc(CCNC(=O)CC(C)C)c(=O)[nH]c2cc1C	13µM	n	x	n
CCOC(=O)C1=C(C)Nc2ccc(C)cc2S1	x	x	x	4µM
Oc1ccc(Cl)cc1C=Nc1cnc2ccccc2c1	n[7.6 µM]	n[11.4 µM]	n[11.5 µM]	n[11.4 µM]
CC1=C(C(=O)OCc2ccccc2)C(c2ccc([N+](=O)[O-])cc2)NC(=O)N1CCCCCC(=O)O (configuration not stated)	10µM	x	n	n
FC(F)C(F)(F)C(F)(F)C(F)(F)c1cc(-c2ccccc2)n[nH]1	u	u	2.5µM	n
CCn1cc(C(=O)NCc2ccc(C)o2)c2cc(OC)c(OC)cc2c1=O	2.51µM	n	n	n
COc1cccc(-c2nccc(NCc3ccccc3)n2)c1	n	13µM	10µM	n
CC(=O)Nc1nc2n(n1)C(c1ccccc1)C=C(c1ccccc1)N2 (configuration not stated)	u	20µM	n	n
Brc1ccc(Nc2nc3ccccc3n3nnnc23)cc1	x	x	x	n
O=c1c(-c2cccc(Cl)c2)nc2cncnc2n1Cc1ccccc1	u	n	n	n
CCC[C@@H]1C[C@@]1(CCC)[C@@H](NC(=O)Oc1ccccc1)c1ccc(C(=O)OC)cc1	n	n	n	n
COc1nc(Nc2ccc(OC)c(Cl)c2)nc(OC)n1	10µM	n	n	n
CC1=C(SCCC#N)S/C(=C2\SC(C)=C(SCCC#N)S2)S1	n	12.6µM	n	u
SMILES	CRE-bla Fsk	ALOX15 inhib	ERK AVP block	15-hLO-2 inh
Cc1cc2cc(CNC(=O)c3ccc4c(c3)OCO4)ccc2n1C	n	20µM	n	n[2.29 µM]
O=c1c2c(-c3ccco3)csc2nc(SCc2cn3cccnc3n2)n1-c1ccccc1	1µM	n	u	u
CNc1nc2sc3c(c2c(=O)n1C)CC(C)(C)SC3	12.6µM	u	n	n
O=C(CSc1nc2scc(-c3ccco3)c2c(=O)n1-c1ccccc1)N1CCOCC1	n	1.6µM	u	n
COc1ccccc1-c1nccc(NCc2cnc(C)cn2)n1	n	16µM	n	u
CC(=O)N1CCN(c2ccc(NC(=O)c3ccc(C)cc3)cc2)CC1	x	x	x	n
CC(=O)N1CCN(c2ccc(NCc3cccs3)cc2)CC1	n	13µM	n	25µM
N/N=C1/c2ccccc2N[C@H]1OC(=O)Nc1ccccc1	u	n[11.4 µM]	n[11.5 µM]	n[11.4 µM]
CCc1cc2c(nc1CC)CCN(CC/C(C)=N/O[C@@H](C)CN1CCCCc3nc(C)c(C)cc31)C2	x	n[11.4 µM]	n[11.5 µM]	x
N#C/C(=C/c1ccc(N2CCOCC2)o1)c1ccc(Cl)cc1	x	x	x	10µM
CCOC(=O)c1c(C)nc2sccn12	12.6µM	n	u	n
CC(C)=NOC[C@@H](O)COCc1ccco1	x	n[11.4 µM]	n[11.5 µM]	x
C[C@@H](CNC(N)=O)NC(N)=O	n[7.6 µM]	n[11.4 µM]	n[11.5 µM]	n[11.4 µM]
COc1ccccc1CNc1ccnc(-c2ccc(N(C)C)cc2)n1	13µM	n	u	n
